# Reference: PubChem BioAssay AID1159580 (chemical genetic matrix, 2015)
# Values joined by “and” are separate entries in the source; they are usually repeats but may differ in a detail not shown here. Equal values may be shown once. Among all 5,500 compounds or so, about 2,000 (36%) were called active. Not shown: some 18% with an inconclusive outcome. The list shows a part of the results. Unmarked numbers belong to inactive results. Cut-off read from the data, not from the text of the source: active = normalized growth mostly below about 0.91 (no sharp cut-off); inconclusive = no clear call, values can overlap the other calls; inactive = mostly above about 0.92.
# Experiment: chemical genetic growth profiling, strain panel (AID 1159580);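 note: tested at 20 µM; growth read once vehicle control cultures reached saturation at 30 °C; 1 = growth at the plate median or of vehicle wells; lower values mean less growth of the strain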
# Details: S. cerevisiae deletion strains, growth OD
structure (smiles),measurement,setting,value
CCOC(=O)c1c(C)cc(O)c(C=O)c1O,normalized growth,"locus YAL013W, strain DEP1, hits give low values",0.271 (active)
same,normalized growth,"locus YAL021C, strain ccr4, hits give low values",0.615 (active)
same,normalized growth,"locus YAL026C, strain drs2, hits give low values",0.212 (active)
same,normalized growth,"locus YAL030W, strain snc1, hits give low values",0.725 (active)
same,normalized growth,"locus YBL061C, strain skt5, hits give low values",0.642 (active)
same,normalized growth,"locus YBR009C, strain hhf1, hits give low values",0.592 (active)
same,normalized growth,"locus YBR021W, strain FUR4, hits give low values",0.851
same,normalized growth,"locus YBR023C, strain chs3, hits give low values",0.619 (active)
same,normalized growth,"locus YBR171W, strain sec66, hits give low values",0.776 (active)
same,normalized growth,"locus YBR229C, strain ROT2, hits give low values",0.541 (active)
same,normalized growth,"locus YBR231C, strain swc5, hits give low values",0.548 (active)
same,normalized growth,"locus YBR279W, strain paf1, hits give low values",0.66 (active)
same,normalized growth,"locus YCL011C, strain gbp2, hits give low values",0.616 (active)
same,normalized growth,"locus YCL016C, strain dcc1, hits give low values",0.714 (active)
same,normalized growth,"locus YCL029C, strain bik1, hits give low values",0.144 (active)
same,normalized growth,"locus YCL061C, strain MRC1, hits give low values",0.624 (active)
same,normalized growth,"locus YCL069W, strain vba3, hits give low values",0.531 (active)
same,normalized growth,"locus YCR088W, strain abp1, hits give low values",0.832 (active)
same,normalized growth,"locus YDL005C, strain med2, hits give low values",0.903 (active)
same,normalized growth,"locus YDL035C, strain GPR1, hits give low values",0.21 (active)
same,normalized growth,"locus YDL040C, strain nat1, hits give low values",0.86 (active)
same,normalized growth,"locus YDL074C, strain BRE1, hits give low values",0.156 (active)
same,normalized growth,"locus YDL101C, strain DUN1, hits give low values",0.16 (active)
same,normalized growth,"locus YDL134C, strain PPH21, hits give low values",0.249 (active)
same,normalized growth,"locus YDL185W, strain tfp1, hits give low values",0.0651 (active)
same,normalized growth,"locus YDL192W, strain arf1, hits give low values",0.202 (active)
same,normalized growth,"locus YDR001C, strain nth1, hits give low values",0.841 (active)
same,normalized growth,"locus YDR069C, strain doa4, hits give low values",0.516 (active)
same,normalized growth,"locus YDR101C, strain arx1, hits give low values",0.181 (active)
same,normalized growth,"locus YDR137W, strain rgp1, hits give low values",0.202 (active)
same,normalized growth,"locus YDR150W, strain NUM1, hits give low values",0.436 (active)
same,normalized growth,"locus YDR159W, strain sac3, hits give low values",0.413 (active)
same,normalized growth,"locus YDR162C, strain NBP2, hits give low values",0.0543 (active)
same,normalized growth,"locus YDR195W, strain ref2",0.908
same,normalized growth,"locus YDR297W, strain sur2, hits give low values",0.609 (active)
same,normalized growth,"locus YDR318W, strain mcm21, hits give low values",0.142 (active)
same,normalized growth,"locus YDR334W, strain swr1, hits give low values",0.619 (active)
same,normalized growth,"locus YDR335W, strain msn5, hits give low values",0.623 (active)
same,normalized growth,"locus YDR388W, hits give low values",0.213 (active)
same,normalized growth,"locus YDR392W, strain spt3, hits give low values",0.135 (active)
same,normalized growth,"locus YDR502C, strain sam2, hits give low values",0.185 (active)
same,normalized growth,"locus YEL003W, strain gim4, hits give low values",0.582 (active)
same,normalized growth,"locus YEL037C, strain rad23, hits give low values",0.71 (active)
same,normalized growth,"locus YEL061C, strain CIN8 (second series), hits give low values",0.643 (active)
same,normalized growth,"locus YEL061C, strain CIN8, hits give low values",0.153 (active)
same,normalized growth,"locus YER015W, strain faa2, hits give low values",0.516 (active)
same,normalized growth,"locus YER016W, strain bim1, hits give low values",0.768 (active)
same,normalized growth,"locus YER110C, hits give low values",0.295 (active)
same,normalized growth,"locus YER111C, strain swi4, hits give low values",0.278 (active)
same,normalized growth,"locus YER155C, strain BEM2 (second series), hits give low values",0.409 (active)
same,normalized growth,"locus YER155C, strain BEM2, hits give low values",0.178 (active)
same,normalized growth,"locus YER167W, strain BCK2, hits give low values",0.105 (active)
same,normalized growth,"locus YFR010W, strain ubp6, hits give low values",0.681 (active)
same,normalized growth,"locus YGL078C, strain dbp3, hits give low values",0.57 (active)
same,normalized growth,"locus YGL086W, strain mad1, hits give low values",0.186 (active)
same,normalized growth,"locus YGL167C, strain pmr1, hits give low values",0.842 (active)
same,normalized growth,"locus YGL173C, strain kem1, hits give low values",0.27 (active)
same,normalized growth,"locus YGL227W, strain vid30, hits give low values",0.821 (active)
same,normalized growth,"locus YGL240W, strain doc1, hits give low values",0.503 (active)
same,normalized growth,"locus YGL248W, strain PDE1, hits give low values",0.236 (active)
same,normalized growth,"locus YGL253W, strain hxk2, hits give low values",0.283 (active)
same,normalized growth,"locus YGR078C, strain PAC10, hits give low values",0.103 (active)
same,normalized growth,"locus YGR135W, strain pre9, hits give low values",0.119 (active)
same,normalized growth,"locus YGR229C, strain SMI1, hits give low values",0.0734 (active)
same,normalized growth,"locus YGR252W, strain gcn5, hits give low values",0.303 (active)
same,normalized growth,"locus YHR013C, strain ard1, hits give low values",0.506 (active)
same,normalized growth,"locus YHR027C, strain rpn1, hits give low values",0.405 (active)
same,normalized growth,"locus YHR030C, strain SLT2, hits give low values",0.064 (active) and 0.117 (active)
same,normalized growth,"locus YHR079C, strain IRE1 (second series), hits give low values",0.16 (active)
same,normalized growth,"locus YHR079C, strain IRE1, hits give low values",0.138 (active)
same,normalized growth,"locus YHR094C, strain hxt1, hits give low values",0.231 (active)
same,normalized growth,"locus YHR129C, strain ARP1, hits give low values",0.187 (active)
same,normalized growth,"locus YHR142W, strain chs7, hits give low values",0.345 (active)
same,normalized growth,"locus YHR200W, strain rpn10, hits give low values",0.484 (active)
same,normalized growth,"locus YIL066C, strain RNR3, hits give low values",0.167 (active)
same,normalized growth,"locus YIL073C, strain SPO22, hits give low values",0.211 (active)
same,normalized growth,"locus YIL125W, strain kgd1, hits give low values",0.471 (active)
same,normalized growth,"locus YIR030C, strain dcg1, hits give low values",0.196 (active)
same,normalized growth,"locus YJL092W, strain hpr5, hits give low values",0.756 (active)
same,normalized growth,"locus YJL095W, strain BCK1 (second series), hits give low values",0.381 (active)
same,normalized growth,"locus YJL095W, strain BCK1, hits give low values",0.0697 (active) and 0.127 (active)
same,normalized growth,"locus YJL115W, strain asf1, hits give low values",0.784 (active)
same,normalized growth,"locus YJL129C, strain trk1, hits give low values",0.613 (active)
same,normalized growth,"locus YJL134W, strain LCB3, hits give low values",0.535 (active)
same,normalized growth,"locus YJL154C, strain vps35, hits give low values",0.774 (active)
same,normalized growth,"locus YJL164C, strain tpk1, hits give low values",0.587 (active)
same,normalized growth,"locus YJL166W, strain qcr8, hits give low values",0.449 (active)
same,normalized growth,"locus YJL168C, strain set2, hits give low values",0.534 (active)
same,normalized growth,"locus YJL187C, strain SWE1 (second series), hits give low values",0.15 (active)
same,normalized growth,"locus YJL187C, strain SWE1, hits give low values",0.625 (active)
same,normalized growth,"locus YJR043C, strain POL32, hits give low values",0.209 (active)
same,normalized growth,"locus YJR066W, strain TOR1, hits give low values",0.091 (active)
